Results filed as inconclusive are left out. Calls of active or inactive are those of the source. Calls come from the whole dose curve; as a rule, active = well fitted curve in the direction sought with a large enough effect; inconclusive = small, poorly fitted or top-dose-only effect, or another doubt; inactive = no such curve, though single readings can be large; an effect the other way counts as inactive or inconclusive.

The first experiment can be described thus: Cell Viability - LYMP2-001 (AID 921).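 Note: cells exposed to compound for 24 h at 37 °C; nearly all actives have a fitted effect of over 70% in size.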 Conditions: LYMP2-001 lymphoblastoid cell viability; series mostly up to 92.2 µM. In short, it runs like this: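 qHTS, 1536-well; lymphoblastoid cells, 24 hr compound, 37 C; ATP by CellTiter-Glo, 30 min RT; luminescence; Hill-fit AC50.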
Turning to `CC(=O)Nc1ccc(C(=O)O)cc1`, the compound was classed as inactive.
In the case of `CCCC(O)C(CC)CO` (configuration not stated), the outcome was inactive.
As to `O=C(c1ccccc1)C(O)c1ccccc1` (configuration not stated), the result was inactive.
Consider `FC(F)(F)C(Cl)Br` (configuration not stated), for which the call was inactive.
Same read-out and setting: the value for `CCCCCC(N)=O` was “inactive”; that for `COc1ccc(O)cc1` was “inactive”; that for `CCCCCCCC(=O)OCC(COC(=O)CCCCCCC)OC(=O)CCCCCCC` was “inactive”.
The same measure, in the same setting: the entry for `O=C1C(c2[nH]c3ccccc3c2O)=Nc2ccccc21` is “inactive”; for `C=CCNC(N)=S` it is “inactive”.
Consider `Cc1c(N(C)C)c(=O)n(-c2ccccc2)n1C`, for which the outcome was inactive.

A further experiment can be described thus: Confirmation and Secondary Assay for Modulators of Hemoglobin Beta Chain Splicing at IVS2 705 locus (AID 930).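 Note: HeLa cells stably expressing the EGFP-705 splicing reporter; GFP fluorescence per well restored by corrected splicing of the IVS2-705 intron in EGFP.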 The settings on record: HeLa EGFP-705 splicing reporter, GFP fluorescence, 48 h; series mostly up to 46.1 µM. In short, it runs like this:
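Fluorescence gain (488 nm laser, 500-520 nm PMT) reflects restored correct splicing of a mutant IVS2-705 intron inside EGFP in stably transfected HeLa cells after 2-day compound treatment.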
`Cc1[nH]c(C)c(Cl)c(=O)c1Cl`: the compound was called inactive.
Same read-out and setting: the entry for `Cc1c(NC(C)C)c(=O)n(-c2ccccc2)n1C` is “inactive”; for `NS(=O)(=O)c1cc2c(cc1C(F)(F)F)NCNS2(=O)=O` it is “inactive”; for `O=C(O)c1ccccc1OP(=O)(O)O` it is “inactive”.
On the same count and under the same terms, the value for `CC(N)CCCC(C)(C)O` (configuration not stated) was “inactive”; that for `COc1ccc(NS(=O)(=O)c2ccc(N)cc2)nn1` was “inactive”.
Same read-out and setting: the value for `Cn1c([N+](=O)[O-])cnc1COC(N)=O` was “inactive”; that for `CC(=O)NCc1c(I)c(NC(C)=O)c(I)c(C(=O)O)c1I` was “inactive”; that for `CCCCCC(C)N` (configuration not stated) was “inactive”.
Take `NC(=O)NC1NC(=O)NC1=O` (configuration not stated): the compound was called inactive.
Still for that read-out and setting: the value for `O=C(Cn1ccnc1[N+](=O)[O-])NCCO` was “inactive”; that for `NCc1ccc(S(N)(=O)=O)cc1` was “inactive”.
On the same count and under the same terms, the entry for `COc1ccccc1OCC(O)CO` (configuration not stated) is “inactive”; for `CCS(=O)(=O)CCn1c([N+](=O)[O-])cnc1C` it is “inactive”.
Still for that read-out and setting: the value for `CCCCC1(COC(=O)CCC(=O)O)C(=O)N(c2ccccc2)N(c2ccccc2)C1=O` was “inactive”.
Take `O=C1c2cccc(O)c2C(=O)c2c(O)cccc21`: the call was inactive.
The same measure, in the same setting: the value for `O=C(CCBr)N1CCN(C(=O)CCBr)CC1` was “inactive”.
Turning to `O=c1[nH]cnc2nc[nH]c12`, the compound was called inactive.
On to `Cc1ccsc1/C=C/C1=NCCCN1C`, for which the result was inactive.
Same read-out and setting: the value for `CN1CCCN=C1COC(=O)C(O)(c1ccccc1)C1CCCCC1` (configuration not stated) was “inactive”.
As to `OC(CCN1CCCC1)(c1ccccc1)C1CCCCC1` (configuration not stated), the result was inactive.
For `NC(N)=NS(=O)(=O)c1ccc(N)cc1`, the compound was called inactive.
The same measure, in the same setting: the entry for `O=C(O)c1cc(=O)c2ccccc2o1` is “inactive”.

The nature of the next experiment: MultiTox-Fluor Cytotoxicity Assay - LYMP1-001 - Dead Cells (AID 946). The settings on record: LYMP1-001 lymphoblastoid cells, dead-cell protease fluorescence; series mostly up to 92.2 µM. In short, it runs like this:
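AC50 from Hill fit of concentration-response; data normalized to DMSO (basal) and 15 uM tetraoctylammonium bromide (100%). LYMP1-001 lymphoblastoid cells, 2500/well, 16 hr compound at 37 C; dead-cell protease fluorescence, Ex/Em 485/520.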
For the compound `CC(=O)Nc1ccc(C(=O)O)cc1`, the compound was classed as inactive.
The same measure, in the same setting: the entry for `CCCC(O)C(CC)CO` (configuration not stated) is “inactive”; for `O=C(c1ccccc1)C(O)c1ccccc1` (configuration not stated) it is “inactive”.
Same read-out and setting: the value for `FC(F)(F)C(Cl)Br` (configuration not stated) was “inactive”; that for `CCCCCC(N)=O` was “inactive”.
On the same count and under the same terms, the value for `COc1ccc(O)cc1` was “inactive”; that for `CCCCCCCC(=O)OCC(COC(=O)CCCCCCC)OC(=O)CCCCCCC` was “inactive”; that for `O=C1C(c2[nH]c3ccccc3c2O)=Nc2ccccc21` was “inactive”.
As to `O=C1c2cccc(O)c2C(=O)c2c(O)cccc21`, the result was inactive.
Still for that read-out and setting: the entry for `C=CCNC(N)=S` is “inactive”.
Regarding `Cc1c(N(C)C)c(=O)n(-c2ccccc2)n1C`, the call was inactive.

The next experiment can be described thus: MultiTox-Fluor Cytotoxicity Assay - LYMP1-001 - Live Cells (AID 947). The settings on record: LYMP1-001 lymphoblastoid cells, live-cell protease fluorescence viability; series mostly up to 92.2 µM.
For `CC(=O)Nc1ccc(C(=O)O)cc1`, the outcome was inactive.
Same read-out and setting: the value for `CCCC(O)C(CC)CO` (configuration not stated) was “inactive”.
Still for that read-out and setting: the value for `O=C(c1ccccc1)C(O)c1ccccc1` (configuration not stated) was “inactive”.
Consider `FC(F)(F)C(Cl)Br` (configuration not stated), for which the call was inactive.
The same measure, in the same setting: the value for `CCCCCC(N)=O` was “inactive”; that for `COc1ccc(O)cc1` was “inactive”.
Same read-out and setting: the value for `CCCCCCCC(=O)OCC(COC(=O)CCCCCCC)OC(=O)CCCCCCC` was “inactive”; that for `O=C1C(c2[nH]c3ccccc3c2O)=Nc2ccccc21` was “inactive”; that for `O=C1c2cccc(O)c2C(=O)c2c(O)cccc21` was “inactive”.
Still for that read-out and setting: the entry for `C=CCNC(N)=S` is “inactive”; for `Cc1c(N(C)C)c(=O)n(-c2ccccc2)n1C` it is “inactive”.

The nature of another experiment: Cell Viability - LYMP1-002 - Assay at 16 hr (AID 948). Conditions: LYMP1-002 lymphoblastoid cell viability; series mostly up to 92.2 µM. In short, it runs like this: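 Acute cytotoxicity is scored as a concentration-dependent fall in intracellular ATP in a human lymphoblastoid line (LYMP1-002) after 16 hr compound exposure at 37 C, measured by luciferase luminescence.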
`CC(=O)Nc1ccc(C(=O)O)cc1`: the compound was called inactive.
The same measure, in the same setting: the entry for `CCCC(O)C(CC)CO` (configuration not stated) is “inactive”.
As for `O=C(c1ccccc1)C(O)c1ccccc1` (configuration not stated), the result was inactive.
Still for that read-out and setting: the value for `FC(F)(F)C(Cl)Br` (configuration not stated) was “inactive”; that for `CCCCCC(N)=O` was “inactive”; that for `COc1ccc(O)cc1` was “inactive”.
With `CCCCCCCC(=O)OCC(COC(=O)CCCCCCC)OC(=O)CCCCCCC`, the result was inactive.
On to `O=C1C(c2[nH]c3ccccc3c2O)=Nc2ccccc21`, for which the result was inactive.
Take `O=C1c2cccc(O)c2C(=O)c2c(O)cccc21`: the call was inactive.
As to `C=CCNC(N)=S`, the call was inactive.
The same measure, in the same setting: the value for `Cc1c(N(C)C)c(=O)n(-c2ccccc2)n1C` was “inactive”.

A further experiment can be described thus: MultiTox-Fluor Cytotoxicity Assay - LYMP1-002 - Live Cells (AID 955).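 Note: cells exposed to compound for 16 hours.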 Conditions: LYMP1-002 lymphoblastoid live-cell protease fluorescence viability; series mostly up to 46.1 µM. Put shortly: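 In this qHTS viability format, lymphoblastoid cells (LYMP1-002, human) received compound for 16 hr at 37 C. Fluorogenic GF-AFC cleavage by viable cells was detected at 405/510 nm after 1 h at room temperature.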
In the case of `CC(=O)Nc1ccc(C(=O)O)cc1`, the compound was classed as inactive.
Still for that read-out and setting: the entry for `CCCC(O)C(CC)CO` (configuration not stated) is “inactive”.
Turning to `O=C(c1ccccc1)C(O)c1ccccc1` (configuration not stated), the compound was classed as inactive.
Still for that read-out and setting: the value for `FC(F)(F)C(Cl)Br` (configuration not stated) was “inactive”; that for `CCCCCC(N)=O` was “inactive”; that for `COc1ccc(O)cc1` was “inactive”.
As for `CCCCCCCC(=O)OCC(COC(=O)CCCCCCC)OC(=O)CCCCCCC`, the outcome was inactive.
Still for that read-out and setting: the value for `O=C1C(c2[nH]c3ccccc3c2O)=Nc2ccccc21` was “inactive”; that for `O=C1c2cccc(O)c2C(=O)c2c(O)cccc21` was “inactive”.
In the case of `C=CCNC(N)=S`, the compound was called inactive.
Take `Cc1c(N(C)C)c(=O)n(-c2ccccc2)n1C`: the compound was classed as inactive.

A short description of a further experiment: MultiTox-Fluor Cytotoxicity Assay - LYMP1-002 - Dead Cells (AID 960). Note: nearly all actives have a fitted effect of over 60% in size. The settings on record: LYMP1-002 lymphoblastoid cells, dead-cell protease fluorescence; series mostly up to 46.1 µM. In short, it runs like this: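 Concentration-dependent increases in membrane-leaked protease activity are quantified in LYMP1-002 cells after 16 hr treatment; values are normalized against DMSO and tetraoctylammonium bromide (15 uM) controls and AC50 derived by Hill modeling.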
`CC(=O)Nc1ccc(C(=O)O)cc1`: the compound was classed as inactive.
On the same count and under the same terms, the entry for `CCCC(O)C(CC)CO` (configuration not stated) is “inactive”; for `O=C(c1ccccc1)C(O)c1ccccc1` (configuration not stated) it is “inactive”.
Still for that read-out and setting: the entry for `FC(F)(F)C(Cl)Br` (configuration not stated) is “inactive”; for `CCCCCC(N)=O` it is “inactive”.
Same read-out and setting: the value for `COc1ccc(O)cc1` was “inactive”; that for `CCCCCCCC(=O)OCC(COC(=O)CCCCCCC)OC(=O)CCCCCCC` was “inactive”; that for `O=C1C(c2[nH]c3ccccc3c2O)=Nc2ccccc21` was “inactive”.
As to `O=C1c2cccc(O)c2C(=O)c2c(O)cccc21`, the compound was called inactive.
`C=CCNC(N)=S`: the outcome was inactive.

Values taken from PubChem BioAssay (NCATS).
